ChEMBL document CHEMBL4513216, “Probing the Open Global Health Chemical Diversity Library for Multistage-Active Starting Points for Next-Generation Antimalarials” (ACS Infect Dis, 2020)
Among all 65,000 compounds or so, about 2,100 (3.2%) showed an effect of 50% or more. The median lay at about -52%. This excerpt belongs to a sample that is enriched for strong results.

These molecules were tested on Plasmodium falciparum (assay: Screen against P. falciparum Asexual Blood Stage (ABS), at 5uM). Conditions: tested at 5 uM.
Format: functional, Dd2

| SMILES | INHIBITION |
| --- | --- |
| CCOC1COC2(CCN(c3ccccn3)CC2)C1 (centres undefined) | -0.961% |
| Cc1noc(C)c1CN1CCC2(CC1)NC(=O)CC2c1ccccc1 (centres undefined) | -39.2% |
| Cc1nc(CN2CCCC23CCN(c2nc4ccccc4s2)CC3)co1 | 9.68% |
| O=c1cc(-c2cc(O)cc(CCC3CCCCN3)c2)cc[nH]1 (centres undefined) | 0.568% |
| CCCn1cc(CN2CCOCC2c2[nH]ncc2C)cn1 (centres undefined) | -155% |
| CC(=O)N(c1ccc(C)cc1)c1nc(CN2CCCCC2C)cs1 (centres undefined) | 61.8% |
| O=C(c1ccncc1)N1CCOC2(CCCN(c3nncs3)C2)C1 (centres undefined) | -74.2% |
| Cc1cc(C)c2cc(CNCC3CCCO3)c3nn(C)c(=O)n3c2c1 (centres undefined) | 7.98% |
| CCN(Cc1ccccc1)C(=O)CCN1CC(O)C1 | -76.9% |
| CN(C)c1ccnc(N2CCC(NCCOc3ccccc3)CC2)n1 | 61.5% |
| O=C(c1c[nH]nn1)N1CCCC1C1CCCCC1 (centres undefined) | 51% |
| Cc1cc(C)c(C(=O)N2CCCC(O)(CN3CCCC3)C2)cc1C (centres undefined) | -30.5% |
| CN(Cc1cccc(OCCO)c1)Cc1cccc2ncccc12 | -10.8% |
| CCc1nc(C2CCCN2Cc2nc3ccccc3o2)no1 (centres undefined) | -23.2% |
| N#CC1(C(=O)N2C[C@@H]3CC[C@H]2CN(Cc2cscn2)C3)CCOCC1 | -81.2% |
| CN(C)CC1(O)CCN(Cc2cnc3c(-c4ccccc4)cnn3c2)C1 (centres undefined) | 65% |
| O=c1[nH][nH]c2cn(-c3ccc(Cl)cc3)c(=O)n12 | -27.8% |
| COCCN1CCN(CCCS(C)(=O)=O)CC1C (centres undefined) | -42.5% |
| Cc1cc2nc(C(C)C)cc(NC(C)c3nncn3C3CCCC3)n2n1 (centres undefined) | -49.8% |
| COc1ccccc1N1CCC(CNCc2c(C)nn(C)c2OC)C1 (centres undefined) | 53.5% |
| CN1CCCN(c2nccc(-c3cc(C(=O)O)ccn3)n2)CC1 | -113% |
| Cc1ccc(N2CCC3(CN(Cc4ccncc4)CCC3(F)F)C2)nn1 (centres undefined) | -5.89% |
| COc1ccc(Oc2nccc3occc23)cc1CN1CCCC1 | 61.8% |
| Cn1ccnc1CN1CCC2(CC1)COCCN(c1ncccn1)C2 | -9.16% |
| CC1N(C)C(=O)COC12CCN(Cc1ccsc1)CC2 (centres undefined) | -52.9% |
| C[C@@H]1CN(CCC(=O)N(C)Cc2ccccc2)CC[C@@]1(O)C1CCC1 | 22.8% |

| SMILES | INHIBITION |
| --- | --- |
| Cc1c[nH]nc1C1CCCN1Cc1ncc[nH]1 (centres undefined) | 34.9% |
| Cc1ccc(S(=O)(=O)NCCc2cccnc2)cc1C | -35.5% |
| c1cncc(OC2CCN(CCn3cc4ccccc4n3)CC2)c1 | -47.4% |
| COc1ccc(C(=O)N2Cc3cc(C)ccc3OCC2CN(C)C)cc1 (centres undefined) | 17.9% |
| CN1CCN(C[C@@H]2CN(C3Cc4ccccc4C3)C[C@@H]2CO)CC1 | 51.4% |
| CN1CCc2nc(C3CCCCN3Cc3ccccc3Cl)ncc2C1 (centres undefined) | -32.4% |
| O=S(=O)(c1ccc(-c2cnco2)cc1)N1CCCC2(CCNCC2)CC1 | 8.22% |
| Cc1nnc(NCC2(c3ccccc3)CCC2)c(C#N)c1C | -32.2% |
| Cc1cc2c(N)nc(=O)n(CC(=O)Nc3cccc(Cl)c3)c2s1 | -44.3% |
| CC(NCC1(N(C)C)CCOCC1)c1ccc(SC(F)F)cc1 (centres undefined) | 52.35% |
| NCCC1CN(c2nc(-c3ccccc3)nc3c2CCNC3)CCO1 (centres undefined) | 66.1% |
| Cc1nc(N)ncc1C(=O)N1CCCC(CCc2ccc(F)cc2)C1 (centres undefined) | 38% |
| CS(=O)(=O)CCN1CCN(c2ccc(Cl)cn2)CC1 | 0.0372% |
| O=C(O)c1cccnc1CN1CCCC1CCc1ccccc1 (centres undefined) | -78% |
| COc1ccc(CNCc2c(C(C)C)nn(C)c2OC)cn1 | 60.8% |
| CSc1ccc(-c2nc(CN3CCNCC3C)c(C)o2)cc1 (centres undefined) | 35.1% |
| c1ccc(C2(CNCc3cnc(N4CCOCC4)nc3)CC2)cc1 | -22.6% |
| Cc1cccc(CN(Cc2cccnc2)C2CC(C)(C)NC(C)(C)C2)n1 | 42.9% |
| OCC1CCN(C[C@@H]2CN(C3Cc4ccccc4C3)C[C@@H]2CO)CC1 | 66.4% |
| Cc1nc(CN2CCN(CCCc3nc4ccccc4o3)CC2)no1 | -77.4% |
| COc1ccccc1-c1ccc(C(=O)N2C[C@@H]3CC[C@H]2CN(C)C3)cc1 | -93.3% |
| Cc1ccc(-c2cn[nH]c2C2CCCN(c3ncccn3)C2)cc1 (centres undefined) | -1.86% |
| O=C(c1ccc(S(=O)(=O)NCCc2ccncc2)cc1)N1CCCC1 | -36.5% |
| Cc1cc2n(n1)CC(CNCc1ccc(-n3cccn3)nc1)CN2 (centres undefined) | 15.1% |
| CN(C)C1(CNC(=O)Cc2ccc(F)cc2)CCOCC1 | 0.427% |
| O=C(NCCNC1CCCCC1)c1cccs1 | -44.7% |

| SMILES | INHIBITION |
| --- | --- |
| COCCNc1nc2c(c(NCC3CCOC3)n1)CCNCC2 (centres undefined) | -47.9% |
| Cc1ccc(N2CC[C@@H]3[C@@H]2CCN3C(=O)Cc2ccccc2)nn1 | -79% |
| O=C(NCCN1CCCC1)c1cc2c(s1)CCN2c1ncccn1 | -36.4% |
| CCN1CCCN(C(=O)c2ccc(NC(=O)CC(C)C)c(C)c2)CC1 | -98.5% |
| CCOc1ncccc1CNc1nnc(C)c(C)c1C#N | 60% |
| CC(C)COC(=O)N1CC(=O)N(CCc2ccccc2)CC(O)C1 (centres undefined) | -47.8% |
| CC1=C[C@@H](CN2CCN(C)CC2)[C@H](C(C)C)C[C@H]1Cc1nnc(C)o1 | 16.4% |
| CN(C)c1ccccc1CN1CCCCC1CNS(C)(=O)=O (centres undefined) | 60.5% |
| O=S(=O)(c1cccs1)N1CCCC2(COCCN(c3cccnc3)C2)C1 (centres undefined) | -39.7% |
| CCc1nc(C2CCCN2Cc2nc(C(C)(C)C)no2)no1 (centres undefined) | -105% |
| COCCN1C[C@@H]2[C@@H](OC)CCN(Cc3ccsc3)[C@@H]2C1 | 66.7% |
| CN(C)CC1(O)CCN(S(=O)(=O)c2ccc(F)c(F)c2)C1 (centres undefined) | 20.7% |
| CCS(=O)(=O)N[C@H]1CN(Cc2noc(COC)n2)C[C@@H]1C1CC1 | -96.2% |
| c1cnc2c(c1)cc([C@H]1CCCO1)n2CCN1CCCCC1 | 25.8% |
| CCn1cc(CN2CCCC(c3[nH]ncc3-c3ccc(C)cc3)C2)cn1 (centres undefined) | 60.9% |
| Cn1ccc2c(cnc3nc(-c4ccncc4)nn32)c1=O | -169% |
| CC(Cn1cccn1)NCc1ccc(OCc2ccncc2)cc1 (centres undefined) | -96.3% |
| Cc1ncsc1CN1C[C@H](NC(=O)C2CCOCC2)[C@@H](C(C)C)C1 | -21.1% |
| O=C(c1cscn1)N1CCC[C@]2(C[C@H](OCC3CC3)CO2)C1 | -132% |
| O=C(c1cc(-c2ccn(CC3CC3)n2)n2ccccc12)N1CCCO1 | -84.4% |
| OC1(CN2CCCCC2)CCN(c2cccc(C(F)(F)F)n2)C1 (centres undefined) | 60.4% |
| Cc1cc(C)cc(CN2CCN(Cc3cc(C#N)n(C)c3)CC2=O)c1 | 18.4% |
| COc1ccccc1C1CNCCN1C(C)=O (centres undefined) | -43.1% |
| Cn1ccnc1CN(Cc1ccccn1)Cc1ccccc1Cl | 79.4% |
| CC(c1nc(-c2ccccc2)no1)N1CCc2c(ncn2C2CC2)C1 (centres undefined) | -19.5% |
| CC(C)CC(=O)N1CC(=O)c2sc(Nc3ccc(F)cc3F)nc2C1 | -30.6% |

| SMILES | INHIBITION |
| --- | --- |
| CN(Cc1cccnc1)C1CC2(CCN(Cc3ccccn3)CC2)C1 | 10.3% |
| COc1c(CNC2CCc3c(Cl)cccc32)c(C)nn1C (centres undefined) | 62.6% |
| CC(C)CCN1Cc2c(C(=O)N3CCCC3)nn(C)c2C1 | -58.9% |
| Cc1nnc(C2CCN(C(=O)c3ccc4nccnc4c3)CC2)s1 | -22.7% |
| CCN1CCn2c(C)cnc2C12CCN(C(=O)N(C)C)CC2 | 53% |
| Fc1ccc(CN2CCOCC3(CCN(Cc4nccs4)C3)C2)cc1 (centres undefined) | 0.38% |
| CCCn1ncc(CN2C[C@@H]3CCCN3C[C@@H]2Cc2ccccc2)c1C | 63.8% |
| Cc1ccc(OCCN2CCCC(c3cc(C(N)=O)[nH]n3)C2)cc1 (centres undefined) | -109% |
| Cc1nn(C)c2cn(C(C)C(=O)NCc3cccc(F)c3)nc12 (centres undefined) | -32% |
| c1cnc2ccc(C[C@@H]3CC[C@H](CN4CCCOCC4)O3)cc2c1 | 57.9% |
| Cc1ccc(CN2CCOCC3(CCN(Cc4cccs4)C3)C2)o1 (centres undefined) | 41.9% |
| Cc1csc2ncnc(N3CCC(Cn4cc(C(C)(C)O)nn4)CC3)c12 | -46.7% |
| O=C(CCn1cccn1)N1CCN(CC(F)F)CC1 | -177% |
| COCCN1CCC(NC(=O)Nc2cccc(F)c2)C1 (centres undefined) | -54.6% |
| COC(=O)c1cccc(S(=O)(=O)NCC(c2ccco2)N2CCCC2)c1 (centres undefined) | 19.7% |
| Cc1nc(C)n(CC2CCCCN2CC(=O)Nc2c(C)n[nH]c2C)n1 (centres undefined) | 54.2% |
| O=C1CCC2(CCC(NCc3cccnc3)CC2)N1Cc1ccccc1 (centres undefined) | -16.6% |
| FC(F)(F)c1cccc(OC2CCN(Cc3ncc[nH]3)CC2)c1 | -23% |
| Cc1noc(C)c1CN(C)C(=O)NC1CCN(C2CC2)CC1 | -155% |
| COCCN1CCC2(CC1)CN(C(=O)c1ccco1)CCO2 | -29.3% |
| Cc1nnc(N2CCCC3(CN(Cc4ccc(F)cc4)CCO3)C2)o1 (centres undefined) | -65.4% |
| CN(C)CC1CSCCCN1C(=O)c1ccc(C(C)(C)C)cc1 (centres undefined) | 2.97% |
| COc1ccc(C)cc1CN(Cc1nc(C)c(C)o1)C1CCN(C)C1 (centres undefined) | 56.2% |
| Cc1cccc2nc(CNCc3cccc4c3OCCCO4)cn12 | 47.8% |
| COc1ccc(CN)c(OC(F)F)c1 | -30% |
| N#Cc1ccc(N2CCC3(CC2)CC(OCc2cccnc2)CO3)cc1 (centres undefined) | -57.3% |
